Here are results for 9 compounds from PubChem BioAssay (NCATS).

The target of test [1] is Ferritin light chain (Equus caballus) (UniProt P02791). Put plainly: qHTS Validation Assay for Identification of Novel General Anesthetics (AID 2323). Also: series mostly up to about 77 µM. In a few lines:
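Apoferritin from horse spleen (10 uM) was mixed with 1-aminoanthracene at 50% saturation in PBS, then compounds were added. After 10 min at room temperature, fluorescence was read (ex 380 nm, em 535 nm) and normalized to free-probe and complex controls.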
A general note: qHTS replaces the single test concentration by a dilution series.

In test [2] the target is ATP-dependent DNA helicase Q1 (Homo sapiens) (UniProt P46063). Put plainly: qHTS Validation Assay for Inhibitors of RecQ-Like Dna Helicase 1 (RECQ1) (AID 2353). The method, boiled down: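 RECQ1T1 50 nM; forked duplex (20 bp + 30-nt ss tails) 200 nM, ATP 2 mM final; pH 8.0, 2 mM MgCl2, 2.5 ug/ml poly(dI-dC); 15 min compound preincubation; discontinuous kinetic read over 2 h at RT.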

Test [3] is described as follows: Cytometric Cell-Based qHTS for Inhibitors of the mTORC1 Signaling Pathway in MEF (Tsc2-/-, p53-/-) Cells (AID 2660).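 Also: Tsc2 and p53 null MEFs carrying empty vector with compound for 24 h; percent of cells above a phospho-rpS6 to PI ratio cutoff in each well; series mostly up to about 38 µM.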 In a few lines:
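Immunofluorescence qHTS of rpS6 Ser235/236 phosphorylation: MEFs (Tsc2-/-, p53-/-) treated 24 h, 37 C, in DMEM + 10% FBS. Alexa-488 signal normalized to PI count, referenced to rapamycin (7.5 nM) and DMSO; PI cell number recorded for viability.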

A short description of test [4]: High Content Imaging Cell-Based qHTS for Inhibitors of the mTORC1 Signaling Pathway in MEF (Tsc2-/-, p53-/-) Cells (AID 2666).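 Also: percent of cells scored positive for phospho-rpS6 Ser235/236 immunostaining by imaging.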 In a few lines:
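Inhibition of rpS6 phosphorylation is measured by immunofluorescence imaging in empty-vector Tsc2-/-, p53-/- mouse embryonic fibroblasts after 24 hrs compound exposure at 37 degree Celsius. Results are reported as % positive cells per well.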

Test [5] is described as follows: High Content Imaging Cell-Based qHTS for Inhibitors of the mTORC1 Signaling Pathway in MEF Cells (AID 2667).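 Also: Tsc2-/- p53-/- MEFs stably re-expressing wild-type Tsc2 exposed 24 h; series mostly up to about 38 µM.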 The method, boiled down: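 Fixed-cell imaging of phospho-S6 (Ser235/236, Alexa-488) after 24 hrs of compound treatment at 37 degree Celsius. Signal was normalized to Hoechst, and thresholds from the highest and lowest wells split cells into % active versus % non-active.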

Test [6] can be described thus: Cytometry Cell-Based qHTS for Inhibitors of the mTORC1 Signaling Pathway in MEF cells (AID 2668).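 Also: Tsc2-/- p53-/- mouse embryonic fibroblasts stably re-expressing wild-type Tsc2; percent cells positive for phospho-rpS6 Ser235/236 relative to propidium iodide stain; series mostly up to about 38 µM.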 In a few lines: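 Pathway inhibition in WT Tsc2-rescued Tsc2-/-, p53-/- MEFs is measured as the Alexa-488 phospho-rpS6 to propidium iodide intensity ratio after 24 hrs of compound at 37 degree Celsius. PI-stained cell number gives viability.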
The nature of test [7]: Validation screen for small molecules that induce DNA re-replication in MCF 10A normal breast cells (AID 463097). Also: nearly all actives have a fitted effect of over 60% in size. In a few lines: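 DNA re-replication was detected as a rise in nuclei with elevated Hoechst fluorescence after a 48 hr compound exposure of MCF 10A cells at 37 C.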
Test [8] concerns the target Ubiquitin carboxyl-terminal hydrolase 2 (Homo sapiens) (UniProt O75604). Put plainly: qHTS Validation Assay for Inhibitors of Ubiquitin-specific Protease USP2a Using CHOP2 as the Reporter (AID 463106). In a few lines:
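Inhibition is expressed relative to NEM as the full-inhibition control, with concentration-response curves classed by fit quality, magnitude and activity. Enzyme (USP2 core, 10nM) meets 25nM Ub-CHOP2 after compound preincubation; readings are taken at 60min.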

Test [9] deals with Tumor susceptibility gene 101 protein (Homo sapiens) (UniProt Q99816). Put plainly: qHTS Validation Assay for Iinhibitors of HIV-1 Budding by Blocking the Interaction of PTAP/TSG101 (AID 485342; calls by dose curve). The method, boiled down: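 Fluorescence anisotropy measured PTAP-Tsg101 interaction. Final concentrations were 10 uM protein domain and 50 nM labeled peptide, equilibrated 20 min at room temperature.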

Test [10] is described as follows: qHTS Validation Assay to Find Inhibitors of Chronic Active B-Cell Receptor Signaling (AID 485345; active = well fitted curve in the direction sought with a large enough effect in the main read-out, with a control signal flat, not every such curve was filed as active). The method, boiled down:
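TMD8 ABC-DLBCL cells with dox-inducible green luciferase–IκBα fusion and red native luciferase; compounds 46 uM–3 nM, 4 h at 37C with doxycycline in 0.5% FBS IMDM. Green/red ratio normalized to basal and 10 uM MG-132.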

Test [11] concerns the target Beta-2 adrenergic receptor (Homo sapiens) (UniProt P07550). Put plainly: qHTS validation assay of beta-arrestin-biased ligands of beta2-adrenergic receptor (AID 485366). In a few lines: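 Agonism was measured as beta-arrestin recruitment to recombinant beta2-AR, releasing tTA to drive luciferase. Cells were exposed for 18 hr at 37 degrees C to a series up to 46 microM. %Activity from corrected luminescence gave concentration-response curves.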

The target of test [12] is Thioredoxin reductase 1, cytoplasmic (Rattus norvegicus) (UniProt O89049). Put plainly: qHTS Assay for Substrates of Mammalian Selenoprotein Thioredoxin Reductase 1 (TrxR1) (AID 488772).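 Also: series mostly up to about 57 µM; a drop in NADPH fluorescence below the no-compound background marks a TrxR1 substrate.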 The method, boiled down:
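In this dual-purpose format, potential substrates are identified from the first fluorescence read after selenite addition, not from the 8-minute delta. Rat enzyme is preincubated with NADPH and then with compound at ~22 deg C.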

For test [13] the target is unchanged. Put plainly: qHTS Assay for Inhibitors of Mammalian Selenoprotein Thioredoxin Reductase 1 (TrxR1) (AID 488773). Also: nearly all actives have a fitted effect of over 40% in size. Also: potency is read from the fitted curve at half-maximal effect. The conditions noted are these: Potency: inhibition. The method, boiled down: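 Inhibition is scored from the loss of NADPH fluorescence between first and last reads of an 8-min kinetic run. Selenite (400 uM) was the substrate, added after 15 min compound preincubation at room temperature.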

For test [14], the target named is Flap endonuclease 1 (Homo sapiens) (UniProt P39748). The experiment in a line: qHTS Validation Assay for the Inhibitors of Human Flap endonuclease 1 (FEN1) (AID 488816). The method, boiled down: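 Steps: add FEN1 (10 nM reagent) or buffer only; pin compounds; hold 15 min at room temperature; start with substrate, 50 nM final; read at 0 and 15 min; correct, normalize and fit a four-parameter Hill curve.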

The target in test [15] is M-phase phosphoprotein 8 (Homo sapiens) (UniProt Q99549). The experiment in a line: qHTS Validation Assay for Inhibitors for MPP8 Chromodomain Interactions with Methylated Histone Tails (AID 488949).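 Also: AlphaScreen signal from MPP8 chromodomain bound to biotinylated H3K9me3 peptide; top concentration of the series differs between compounds; nearly all actives have a fitted effect of over 55% in size.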 The method, boiled down:
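Disruption of the preformed MPP8–trimethyl-H3K9 peptide complex (both 50 nM, 30 min, RT) is measured after 30 min compound exposure, using AlphaScreen proximity beads; aurintricarboxylic acid titration serves as plate control.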

Test [16] has as its target ATP-dependent 6-phosphofructokinase (Trypanosoma brucei brucei) (UniProt O15648). The experiment in a line: qHTS Validation Assay to Find Inhibitors of T. brucei phosphofructokinase (AID 485368). The conditions noted are these: outcome: dose series up to 57.5 µM. In a few lines:
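ADP-Glo luminescence, two-step: residual ATP depleted, then ADP converted to ATP for luciferase. Enzyme 1.25 nM, F6P 0.5 mM, ATP 0.1 mM, pH 8.0 TEA buffer, 45 min RT. Curves fitted and classed by quality and efficacy.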

Test [17] addresses DNA polymerase III PolC-type (Bacillus subtilis (strain 168)) (UniProt P13267). Put plainly: qHTS Validation Assay for the Inhibitors of DNA Replication in Gram-Positive Bacteria (AID 485295).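 Also: reconstituted holoenzyme with PolC plus beta clamp SSB and primase; PicoGreen fluorescence of double-stranded DNA made on primed circular M13 template; series mostly up to about 57 µM.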 In a few lines: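 Primed replication of single-stranded M13Gori by a four-protein B. subtilis holoenzyme is measured at room temperature. Double-stranded product is quantified by PicoGreen fluorescence after an EDTA stop; inhibition is scaled between DMSO and EDTA controls.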

Test [18] is described as follows: Quantitative high throughput screen for delayed death inhibitors of the malarial parasite plastid, 96 hour incubation (AID 488745).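 Also: luciferase-expressing P. falciparum in erythrocytes at 2% hematocrit and 0.1% parasitemia; series mostly up to about 29 µM; nearly all actives have a fitted effect of over 70% in size.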 In a few lines:
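Luciferase-expressing P. falciparum, infected RBCs 2% Hct/0.1% parasitemia (final); 96 h cpd exposure, 37 C, 5% CO2; RPMI 1640 + 0.5% Albumax, bicarbonate, gentamycin. Readout: luminescence loss = growth inhibition.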

The nature of test [19]: Quantitative high throughput screen for delayed death inhibitors of the malarial parasite plastid, 48 hour incubation (AID 488752). Also: nearly all actives have a fitted effect of over 65% in size. The method, boiled down:
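Luciferase-expressing P. falciparum in RBCs, 2% Hct, 0.1% parasitemia final; RPMI 1640 + 0.5% Albumax; 48 h, 37 C, 5% CO2; luminescence readout, signal drop = growth inhibition.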

Each structure is given as a SMILES string. Inconclusive results are not listed. The source made the active and inactive calls. Unless noted, calls follow the shape of the dose curve; as a rule, active = well fitted curve in the direction sought with a large enough effect; inconclusive = small, poorly fitted or top-dose-only effect, or another doubt; inactive = no such curve, though single readings can be large; an effect the other way counts as inactive or inconclusive.

Sequence of Flap endonuclease 1 (Homo sapiens) (P39748 whole entry, looked up): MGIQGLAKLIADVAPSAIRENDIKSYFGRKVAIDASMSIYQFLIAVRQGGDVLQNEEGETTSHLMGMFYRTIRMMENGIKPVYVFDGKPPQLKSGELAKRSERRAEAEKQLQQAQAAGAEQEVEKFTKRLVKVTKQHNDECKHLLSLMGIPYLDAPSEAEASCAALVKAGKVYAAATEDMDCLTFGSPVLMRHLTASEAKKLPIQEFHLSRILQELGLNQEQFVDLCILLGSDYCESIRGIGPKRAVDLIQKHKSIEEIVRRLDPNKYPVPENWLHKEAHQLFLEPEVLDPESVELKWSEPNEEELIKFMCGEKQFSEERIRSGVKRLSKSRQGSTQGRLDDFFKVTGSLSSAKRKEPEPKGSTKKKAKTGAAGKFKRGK
Sequence of Beta-2 adrenergic receptor (Homo sapiens) (P07550 whole entry, looked up): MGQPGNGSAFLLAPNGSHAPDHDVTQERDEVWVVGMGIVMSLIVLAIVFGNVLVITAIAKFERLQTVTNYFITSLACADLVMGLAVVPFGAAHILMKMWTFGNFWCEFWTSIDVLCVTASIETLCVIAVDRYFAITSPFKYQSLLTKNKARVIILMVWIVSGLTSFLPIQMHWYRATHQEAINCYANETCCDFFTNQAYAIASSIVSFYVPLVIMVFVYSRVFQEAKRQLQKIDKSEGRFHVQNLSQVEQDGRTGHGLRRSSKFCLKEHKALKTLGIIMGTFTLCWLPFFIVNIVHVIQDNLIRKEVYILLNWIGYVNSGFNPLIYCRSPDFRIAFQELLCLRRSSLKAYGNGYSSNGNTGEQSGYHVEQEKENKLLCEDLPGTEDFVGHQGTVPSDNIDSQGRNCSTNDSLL
Sequence of ATP-dependent DNA helicase Q1 (Homo sapiens) (P46063 whole entry, looked up): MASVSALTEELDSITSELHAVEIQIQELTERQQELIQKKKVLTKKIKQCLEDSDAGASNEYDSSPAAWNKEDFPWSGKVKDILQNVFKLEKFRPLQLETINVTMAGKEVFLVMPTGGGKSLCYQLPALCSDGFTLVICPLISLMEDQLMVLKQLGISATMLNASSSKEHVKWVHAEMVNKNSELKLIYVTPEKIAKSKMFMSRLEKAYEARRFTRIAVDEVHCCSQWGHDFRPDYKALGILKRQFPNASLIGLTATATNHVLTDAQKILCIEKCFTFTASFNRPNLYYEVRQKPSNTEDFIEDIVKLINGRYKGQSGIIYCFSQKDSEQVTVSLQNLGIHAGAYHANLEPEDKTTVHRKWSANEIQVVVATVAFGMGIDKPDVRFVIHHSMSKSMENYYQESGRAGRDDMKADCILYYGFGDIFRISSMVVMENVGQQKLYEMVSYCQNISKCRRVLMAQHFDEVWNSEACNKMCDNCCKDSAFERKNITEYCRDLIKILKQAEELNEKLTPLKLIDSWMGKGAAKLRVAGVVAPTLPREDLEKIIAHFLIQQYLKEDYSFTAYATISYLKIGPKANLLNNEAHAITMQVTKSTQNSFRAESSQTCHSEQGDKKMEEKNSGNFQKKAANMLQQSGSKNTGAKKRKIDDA
Sequence of Ferritin light chain (Equus caballus) (P02791 2-175 limits assumed): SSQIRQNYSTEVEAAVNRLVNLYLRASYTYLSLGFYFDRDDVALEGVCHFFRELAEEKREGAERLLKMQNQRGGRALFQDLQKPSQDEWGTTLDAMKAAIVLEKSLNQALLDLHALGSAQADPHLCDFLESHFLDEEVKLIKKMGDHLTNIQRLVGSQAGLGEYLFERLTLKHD
Sequence of Ubiquitin carboxyl-terminal hydrolase 2 (Homo sapiens) (O75604 whole entry, looked up): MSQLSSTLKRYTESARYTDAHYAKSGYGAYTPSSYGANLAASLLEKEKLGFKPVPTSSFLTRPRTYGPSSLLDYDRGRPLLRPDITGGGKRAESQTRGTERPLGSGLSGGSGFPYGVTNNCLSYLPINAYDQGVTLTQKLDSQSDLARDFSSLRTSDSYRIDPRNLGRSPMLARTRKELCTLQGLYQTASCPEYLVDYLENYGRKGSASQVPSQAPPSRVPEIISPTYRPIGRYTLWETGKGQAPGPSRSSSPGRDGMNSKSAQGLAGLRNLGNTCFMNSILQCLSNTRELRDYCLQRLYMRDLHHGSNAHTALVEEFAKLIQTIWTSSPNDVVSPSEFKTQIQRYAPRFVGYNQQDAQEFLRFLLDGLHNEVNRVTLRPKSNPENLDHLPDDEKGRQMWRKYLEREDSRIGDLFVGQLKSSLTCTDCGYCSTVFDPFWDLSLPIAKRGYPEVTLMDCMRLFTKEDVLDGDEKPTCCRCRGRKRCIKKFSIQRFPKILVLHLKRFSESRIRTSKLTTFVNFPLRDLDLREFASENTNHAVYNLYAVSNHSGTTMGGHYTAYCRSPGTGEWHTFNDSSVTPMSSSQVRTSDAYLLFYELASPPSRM
Sequence of Tumor susceptibility gene 101 protein (Homo sapiens) (Q99816 whole entry, looked up, the tested form may be a part): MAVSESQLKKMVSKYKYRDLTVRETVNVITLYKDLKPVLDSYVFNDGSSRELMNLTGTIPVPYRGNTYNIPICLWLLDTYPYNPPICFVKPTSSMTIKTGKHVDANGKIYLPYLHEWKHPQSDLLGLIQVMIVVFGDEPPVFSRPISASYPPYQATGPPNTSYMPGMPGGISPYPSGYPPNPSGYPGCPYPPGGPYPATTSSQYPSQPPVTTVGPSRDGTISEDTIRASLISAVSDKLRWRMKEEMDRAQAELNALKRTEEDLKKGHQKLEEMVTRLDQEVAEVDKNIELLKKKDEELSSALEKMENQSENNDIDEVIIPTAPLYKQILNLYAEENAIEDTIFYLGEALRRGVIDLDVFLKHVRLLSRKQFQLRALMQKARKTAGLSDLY
Sequence of ATP-dependent 6-phosphofructokinase (Trypanosoma brucei brucei) (O15648 whole entry, looked up): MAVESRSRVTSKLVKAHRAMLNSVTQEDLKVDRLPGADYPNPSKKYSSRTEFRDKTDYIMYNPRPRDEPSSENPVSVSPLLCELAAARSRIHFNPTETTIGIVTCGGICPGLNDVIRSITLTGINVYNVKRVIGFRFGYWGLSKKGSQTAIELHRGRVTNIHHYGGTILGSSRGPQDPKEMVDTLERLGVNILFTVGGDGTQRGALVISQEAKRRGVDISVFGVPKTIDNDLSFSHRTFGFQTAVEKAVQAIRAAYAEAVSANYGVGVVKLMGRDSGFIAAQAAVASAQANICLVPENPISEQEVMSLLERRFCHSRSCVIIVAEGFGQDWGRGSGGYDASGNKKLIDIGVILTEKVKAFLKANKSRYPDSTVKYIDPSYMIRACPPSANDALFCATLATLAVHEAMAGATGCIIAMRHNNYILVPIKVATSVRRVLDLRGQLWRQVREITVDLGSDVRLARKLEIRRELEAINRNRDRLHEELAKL
Sequence of M-phase phosphoprotein 8 (Homo sapiens) (Q99549 whole entry, looked up): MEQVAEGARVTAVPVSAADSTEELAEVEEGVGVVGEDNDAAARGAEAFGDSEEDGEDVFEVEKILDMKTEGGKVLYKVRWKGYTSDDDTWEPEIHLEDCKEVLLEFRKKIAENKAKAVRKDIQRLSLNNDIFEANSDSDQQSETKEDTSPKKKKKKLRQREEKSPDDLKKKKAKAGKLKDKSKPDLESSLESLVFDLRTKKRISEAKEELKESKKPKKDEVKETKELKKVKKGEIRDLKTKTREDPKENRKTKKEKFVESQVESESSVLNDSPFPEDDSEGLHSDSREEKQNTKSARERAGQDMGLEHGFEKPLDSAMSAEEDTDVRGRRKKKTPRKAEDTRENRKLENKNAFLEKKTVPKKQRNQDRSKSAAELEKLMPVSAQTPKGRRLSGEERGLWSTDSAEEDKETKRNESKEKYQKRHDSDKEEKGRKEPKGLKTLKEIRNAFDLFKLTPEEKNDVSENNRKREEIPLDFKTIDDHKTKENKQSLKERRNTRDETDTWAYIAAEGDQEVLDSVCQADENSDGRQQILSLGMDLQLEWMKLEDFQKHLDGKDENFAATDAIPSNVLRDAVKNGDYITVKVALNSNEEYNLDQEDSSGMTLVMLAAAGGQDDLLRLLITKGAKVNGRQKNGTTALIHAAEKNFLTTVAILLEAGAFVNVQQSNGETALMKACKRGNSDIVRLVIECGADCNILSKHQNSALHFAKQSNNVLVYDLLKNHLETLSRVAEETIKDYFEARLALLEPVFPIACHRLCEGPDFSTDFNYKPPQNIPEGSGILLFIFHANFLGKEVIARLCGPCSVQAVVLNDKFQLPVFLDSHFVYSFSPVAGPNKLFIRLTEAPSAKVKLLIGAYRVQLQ
Sequence of Thioredoxin reductase 1, cytoplasmic (Rattus norvegicus) (O89049 whole entry, looked up): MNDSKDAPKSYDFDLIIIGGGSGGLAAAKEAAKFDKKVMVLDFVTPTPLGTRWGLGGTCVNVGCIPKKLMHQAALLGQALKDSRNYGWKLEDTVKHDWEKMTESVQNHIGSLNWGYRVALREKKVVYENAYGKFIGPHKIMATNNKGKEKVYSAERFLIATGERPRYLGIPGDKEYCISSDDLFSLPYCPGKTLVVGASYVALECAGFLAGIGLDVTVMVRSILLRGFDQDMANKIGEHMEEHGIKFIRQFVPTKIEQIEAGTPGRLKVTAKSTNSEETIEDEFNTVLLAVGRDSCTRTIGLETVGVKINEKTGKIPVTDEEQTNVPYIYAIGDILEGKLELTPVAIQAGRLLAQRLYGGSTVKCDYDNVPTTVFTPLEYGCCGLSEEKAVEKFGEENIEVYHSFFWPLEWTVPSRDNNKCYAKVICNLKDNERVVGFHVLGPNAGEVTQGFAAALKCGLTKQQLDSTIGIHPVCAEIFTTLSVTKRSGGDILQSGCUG

Regarding `CN(C)CCOC(=O)COc1ccc(Cl)cc1`, the compound was classed as inactive in [1], in test [3], in [8], in test [9], in test [11] and in [12]. Also, the Potency entry in [2], in test [4], in test [5], in [6], in test [7] and in test [10] was “inactive” throughout. Also, the Potency result in test [13], in test [14] and in test [15] was “inactive” in each case.
Regarding `O=C(O)CP(=O)(O)O`, the outcome in test [1], in [3], in test [8], in test [9], in test [11] and in test [16] was inactive. The Potency entry in test [2], in test [4], in test [5], in [6], in test [7] and in test [10] was “inactive” throughout. Further, the Potency entry in test [13], in test [14] and in [15] was “inactive” each time.
For the compound `CC(N=C(NC#N)Nc1ccncc1)C(C)(C)C` (stereo unspecified), the compound was called inactive in test [1], in test [3], in [8], in test [9] and in [11]. The Potency entry in [2], in test [4], in test [5], in [6], in [7] and in test [17] was “inactive” throughout. Also, the Potency result in test [10], in [18], in test [19], in [13] and in test [15] was “inactive” throughout.
Turning to `O=C(O)CN(CCOCCOCCN(CC(=O)O)CC(=O)O)CC(=O)O`, the call in [1], in test [3], in test [8], in test [9] and in test [12] was inactive. The Potency entry in [2], in test [4], in [5], in test [6], in test [7] and in test [17] was “inactive” each time. Further, the Potency result in [10], in test [18], in test [13], in test [14] and in [15] was “inactive” throughout.
Turning to `NC/C=C/C(=O)O`, the call in test [1], in test [3], in test [8], in test [9] and in test [11] was inactive. For the same compound, the Potency result in test [2], in test [4], in test [5], in [6], in test [7] and in test [17] was “inactive” each time. The Potency entry in [10], in test [18], in test [13] and in test [14] was “inactive” in each case.
As to `C[C@]12CCC(=O)C=C1CC[C@@H]1[C@@H]2CC[C@@]2(C)[C@H]1CC[C@]2(O)C(=O)CO`, the call in test [1], in test [3], in test [8], in test [9], in test [11] and in [16] was inactive. The result in test [12] was inactive. In addition, the Potency entry in test [2], in test [4], in [5], in test [6], in [7] and in test [17] was “inactive” in each case. Besides, the Potency entry in test [18] and in test [13] was “inactive” in each case.
`COc1cc(Cc2cnc(N)nc2N)cc(OC)c1OC`: the outcome in test [1], in test [3], in test [8] and in test [9] was inactive. Moreover, the Potency entry in test [2], in test [4], in test [5], in test [6], in test [7] and in [10] was “inactive” each time. Moreover, the Potency entry in test [18] and in [13] was “inactive” throughout.
Regarding `CN(C)CCCN1c2ccccc2Sc2ccc(C(F)(F)F)cc21`, the compound was called inactive in test [1], in test [3], in test [8], in [9] and in test [11]. Also, the Potency result in [2], in test [4], in test [17], in test [10], in test [13] and in [15] was “inactive” throughout.
Consider `CO[C@@]1(NC(=O)CSCC#N)C(=O)N2C(C(=O)O)=C(CSc3nnnn3C)CS[C@@H]21`, for which the call in test [1], in [3], in test [8], in [9], in test [11] and in test [16] was inactive. The Potency entry in test [2], in test [4], in test [5], in test [6], in [7] and in [10] was “inactive” in each case. Also, the Potency entry in [18], in test [19] and in test [14] was “inactive” each time. In [13], the Potency was 21.2 µM (active).
